Key:
[1] = system: Epidermal growth factor receptor (Homo sapiens), P00533 [T790M]; settings: at 1 µM
[2] = system: Epidermal growth factor receptor (Homo sapiens), P00533 [L858R,T790M]; settings: at 0.1 µM
[3] = system: Epidermal growth factor receptor (Homo sapiens), P00533 [L858R,T790M]; settings: at 1 µM
[4] = target: Ephrin type-A receptor 2 (Homo sapiens) (UniProt P29317); settings: at 0.1 µM
[5] = target: Ephrin type-A receptor 2 (Homo sapiens) (UniProt P29317); settings: at 1 µM
[6] = target: T1, Ephrin type-A receptor 3 (Homo sapiens) (UniProt P29320); settings: at 0.1 µM
T1 sequence (whole entry): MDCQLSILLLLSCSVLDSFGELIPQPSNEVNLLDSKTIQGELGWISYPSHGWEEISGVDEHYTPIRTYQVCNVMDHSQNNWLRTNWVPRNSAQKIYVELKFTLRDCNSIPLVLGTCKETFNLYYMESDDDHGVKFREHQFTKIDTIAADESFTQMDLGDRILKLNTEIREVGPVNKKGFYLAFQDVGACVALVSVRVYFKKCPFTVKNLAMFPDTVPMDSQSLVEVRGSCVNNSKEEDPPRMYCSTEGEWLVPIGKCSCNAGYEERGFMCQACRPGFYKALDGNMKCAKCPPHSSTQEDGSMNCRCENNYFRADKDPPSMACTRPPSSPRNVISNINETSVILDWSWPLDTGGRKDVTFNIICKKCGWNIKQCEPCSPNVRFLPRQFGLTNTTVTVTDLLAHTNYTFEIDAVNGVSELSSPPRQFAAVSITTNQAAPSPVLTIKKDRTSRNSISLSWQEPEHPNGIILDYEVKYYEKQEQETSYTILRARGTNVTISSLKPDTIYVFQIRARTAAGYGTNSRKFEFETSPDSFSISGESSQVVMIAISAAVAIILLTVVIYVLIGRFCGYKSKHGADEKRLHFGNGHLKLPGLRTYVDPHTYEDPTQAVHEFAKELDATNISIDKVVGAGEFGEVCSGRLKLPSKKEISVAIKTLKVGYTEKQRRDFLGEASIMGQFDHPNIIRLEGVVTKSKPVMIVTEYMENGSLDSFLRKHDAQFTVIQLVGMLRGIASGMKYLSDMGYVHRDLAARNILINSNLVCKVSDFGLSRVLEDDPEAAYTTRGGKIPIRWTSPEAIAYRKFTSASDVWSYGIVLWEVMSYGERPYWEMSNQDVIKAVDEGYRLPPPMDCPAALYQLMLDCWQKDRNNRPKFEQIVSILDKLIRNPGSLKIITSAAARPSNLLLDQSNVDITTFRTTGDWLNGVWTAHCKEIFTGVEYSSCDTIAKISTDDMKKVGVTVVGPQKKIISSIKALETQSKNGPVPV

[7] = target: T1, Ephrin type-A receptor 3 (Homo sapiens); settings: at 1 µM
[8] = target: Ephrin type-A receptor 4 (Homo sapiens) (UniProt P54764); settings: at 0.1 µM
Sequence of Ephrin type-A receptor 4 (Homo sapiens) (P54764 whole entry): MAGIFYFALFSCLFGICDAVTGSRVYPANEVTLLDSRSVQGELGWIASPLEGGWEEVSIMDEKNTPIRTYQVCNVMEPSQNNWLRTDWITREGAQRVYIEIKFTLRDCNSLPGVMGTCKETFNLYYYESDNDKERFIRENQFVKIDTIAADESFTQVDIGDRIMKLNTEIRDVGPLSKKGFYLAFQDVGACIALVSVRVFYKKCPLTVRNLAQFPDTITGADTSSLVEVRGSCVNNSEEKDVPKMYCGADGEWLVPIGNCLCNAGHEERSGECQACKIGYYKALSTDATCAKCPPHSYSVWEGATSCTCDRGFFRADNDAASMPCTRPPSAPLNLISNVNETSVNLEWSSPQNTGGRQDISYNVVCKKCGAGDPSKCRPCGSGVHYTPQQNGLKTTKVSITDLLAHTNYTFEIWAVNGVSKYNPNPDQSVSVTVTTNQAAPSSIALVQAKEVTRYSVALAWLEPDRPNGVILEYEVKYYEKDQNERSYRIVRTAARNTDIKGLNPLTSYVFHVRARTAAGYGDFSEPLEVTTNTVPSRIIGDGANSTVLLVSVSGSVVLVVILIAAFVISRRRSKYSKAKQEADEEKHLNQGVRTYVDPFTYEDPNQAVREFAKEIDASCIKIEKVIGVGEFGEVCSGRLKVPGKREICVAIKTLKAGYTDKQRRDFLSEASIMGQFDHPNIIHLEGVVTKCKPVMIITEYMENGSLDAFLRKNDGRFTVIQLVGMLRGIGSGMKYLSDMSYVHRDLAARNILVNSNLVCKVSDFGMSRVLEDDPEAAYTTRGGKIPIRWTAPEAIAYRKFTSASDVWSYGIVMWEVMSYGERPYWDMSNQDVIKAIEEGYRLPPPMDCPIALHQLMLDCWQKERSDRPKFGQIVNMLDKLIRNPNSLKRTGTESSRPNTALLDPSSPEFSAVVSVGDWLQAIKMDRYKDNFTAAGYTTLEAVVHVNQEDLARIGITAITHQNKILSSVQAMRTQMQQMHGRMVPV

[9] = target: Ephrin type-A receptor 4 (Homo sapiens) (UniProt P54764); settings: at 1 µM
[10] = target: T2, Ephrin type-B receptor 2 (Homo sapiens) (UniProt P29323); settings: at 0.1 µM
T2 sequence (whole entry): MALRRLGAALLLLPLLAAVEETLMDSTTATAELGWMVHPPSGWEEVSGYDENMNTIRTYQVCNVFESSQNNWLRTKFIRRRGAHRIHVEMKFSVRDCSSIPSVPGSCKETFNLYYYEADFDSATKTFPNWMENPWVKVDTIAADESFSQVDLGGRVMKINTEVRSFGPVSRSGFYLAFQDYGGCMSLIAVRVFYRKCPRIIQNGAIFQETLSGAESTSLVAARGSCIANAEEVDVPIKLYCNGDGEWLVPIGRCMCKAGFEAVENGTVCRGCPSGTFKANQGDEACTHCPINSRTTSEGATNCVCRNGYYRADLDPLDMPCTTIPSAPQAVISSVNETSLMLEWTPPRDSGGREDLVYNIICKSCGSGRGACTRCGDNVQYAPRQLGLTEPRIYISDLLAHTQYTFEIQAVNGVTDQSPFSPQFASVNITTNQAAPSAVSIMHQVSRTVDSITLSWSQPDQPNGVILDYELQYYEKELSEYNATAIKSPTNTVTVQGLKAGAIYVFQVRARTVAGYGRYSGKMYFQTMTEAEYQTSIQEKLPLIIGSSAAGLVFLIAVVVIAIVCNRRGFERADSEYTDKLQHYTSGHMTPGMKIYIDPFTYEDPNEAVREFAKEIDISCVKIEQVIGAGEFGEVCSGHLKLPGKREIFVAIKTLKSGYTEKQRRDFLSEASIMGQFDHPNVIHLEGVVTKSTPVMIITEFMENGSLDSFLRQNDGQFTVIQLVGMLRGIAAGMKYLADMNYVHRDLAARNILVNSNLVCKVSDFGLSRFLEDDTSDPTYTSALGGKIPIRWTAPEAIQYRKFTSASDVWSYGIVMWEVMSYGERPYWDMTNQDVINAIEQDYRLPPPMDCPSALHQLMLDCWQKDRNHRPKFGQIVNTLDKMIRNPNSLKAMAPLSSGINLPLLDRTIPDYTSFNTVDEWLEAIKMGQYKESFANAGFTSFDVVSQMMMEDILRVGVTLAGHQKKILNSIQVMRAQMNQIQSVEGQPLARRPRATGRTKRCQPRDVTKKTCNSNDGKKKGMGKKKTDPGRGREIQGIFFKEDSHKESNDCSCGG

[11] = target: T2, Ephrin type-B receptor 2 (Homo sapiens); settings: at 1 µM
[12] = target: T3, Ephrin type-B receptor 3 (Homo sapiens) (UniProt P54753); settings: at 0.1 µM
T3 sequence (whole entry): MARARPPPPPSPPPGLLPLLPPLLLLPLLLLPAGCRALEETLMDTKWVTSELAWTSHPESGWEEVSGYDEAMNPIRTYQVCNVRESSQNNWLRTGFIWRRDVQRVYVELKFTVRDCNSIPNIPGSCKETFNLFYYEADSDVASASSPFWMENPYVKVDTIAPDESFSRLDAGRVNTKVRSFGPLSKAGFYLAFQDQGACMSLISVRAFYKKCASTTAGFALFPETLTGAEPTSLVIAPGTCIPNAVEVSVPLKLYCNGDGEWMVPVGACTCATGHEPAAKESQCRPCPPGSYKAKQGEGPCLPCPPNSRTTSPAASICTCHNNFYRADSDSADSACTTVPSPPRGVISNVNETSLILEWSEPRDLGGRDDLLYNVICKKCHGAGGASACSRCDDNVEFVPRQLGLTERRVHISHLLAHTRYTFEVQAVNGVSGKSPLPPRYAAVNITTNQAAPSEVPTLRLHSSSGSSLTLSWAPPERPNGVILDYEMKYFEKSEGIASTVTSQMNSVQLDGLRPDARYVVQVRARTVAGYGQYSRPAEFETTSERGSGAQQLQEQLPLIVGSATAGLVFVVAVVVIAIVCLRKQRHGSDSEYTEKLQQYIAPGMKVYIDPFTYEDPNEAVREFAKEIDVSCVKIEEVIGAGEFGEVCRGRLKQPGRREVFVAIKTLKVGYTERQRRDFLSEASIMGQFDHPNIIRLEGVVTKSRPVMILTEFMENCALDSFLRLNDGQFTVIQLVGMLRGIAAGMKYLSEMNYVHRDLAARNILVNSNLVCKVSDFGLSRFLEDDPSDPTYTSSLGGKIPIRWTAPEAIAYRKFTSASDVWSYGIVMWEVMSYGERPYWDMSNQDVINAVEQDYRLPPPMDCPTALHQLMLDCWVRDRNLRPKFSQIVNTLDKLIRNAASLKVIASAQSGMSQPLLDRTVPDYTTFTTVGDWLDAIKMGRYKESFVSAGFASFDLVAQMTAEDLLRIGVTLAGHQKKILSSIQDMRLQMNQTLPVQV

[13] = target: T3, Ephrin type-B receptor 3 (Homo sapiens); settings: at 1 µM
[14] = target: T4, Ephrin type-B receptor 4 (Homo sapiens) (UniProt P54760); settings: at 0.1 µM
T4 sequence (whole entry): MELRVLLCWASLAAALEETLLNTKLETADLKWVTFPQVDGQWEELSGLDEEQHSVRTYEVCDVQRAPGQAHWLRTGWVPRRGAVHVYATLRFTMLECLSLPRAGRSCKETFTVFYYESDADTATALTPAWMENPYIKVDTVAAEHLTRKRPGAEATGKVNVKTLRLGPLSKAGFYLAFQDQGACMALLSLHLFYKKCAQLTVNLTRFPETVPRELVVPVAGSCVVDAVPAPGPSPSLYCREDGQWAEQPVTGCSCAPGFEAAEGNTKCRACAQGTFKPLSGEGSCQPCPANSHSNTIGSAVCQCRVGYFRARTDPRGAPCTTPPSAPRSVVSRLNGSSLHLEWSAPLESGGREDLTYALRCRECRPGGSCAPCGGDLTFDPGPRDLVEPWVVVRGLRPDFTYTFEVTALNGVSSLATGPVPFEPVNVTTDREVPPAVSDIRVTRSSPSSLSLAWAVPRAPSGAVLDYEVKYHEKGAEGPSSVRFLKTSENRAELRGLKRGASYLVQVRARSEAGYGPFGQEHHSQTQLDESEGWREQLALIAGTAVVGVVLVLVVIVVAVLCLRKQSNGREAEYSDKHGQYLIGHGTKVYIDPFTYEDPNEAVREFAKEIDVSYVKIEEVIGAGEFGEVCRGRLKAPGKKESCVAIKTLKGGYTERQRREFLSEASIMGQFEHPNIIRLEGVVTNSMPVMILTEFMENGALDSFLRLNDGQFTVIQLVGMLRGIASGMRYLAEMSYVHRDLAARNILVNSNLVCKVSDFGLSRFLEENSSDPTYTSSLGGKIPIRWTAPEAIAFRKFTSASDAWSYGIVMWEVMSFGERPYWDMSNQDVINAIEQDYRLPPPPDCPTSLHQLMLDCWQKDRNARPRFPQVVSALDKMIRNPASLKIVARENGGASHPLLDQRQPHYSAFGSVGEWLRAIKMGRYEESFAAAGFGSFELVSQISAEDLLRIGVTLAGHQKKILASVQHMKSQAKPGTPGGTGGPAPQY

[15] = target: T4, Ephrin type-B receptor 4 (Homo sapiens); settings: at 1 µM
[16] = target: Receptor tyrosine-protein kinase erbB-2 (Homo sapiens) (UniProt P04626); settings: at 0.1 µM
[17] = target: Receptor tyrosine-protein kinase erbB-2 (Homo sapiens) (UniProt P04626); settings: at 1 µM
[18] = target: Receptor tyrosine-protein kinase erbB-4 (Homo sapiens) (UniProt Q15303); settings: at 0.1 µM
Sequence of Receptor tyrosine-protein kinase erbB-4 (Homo sapiens) (Q15303 whole entry): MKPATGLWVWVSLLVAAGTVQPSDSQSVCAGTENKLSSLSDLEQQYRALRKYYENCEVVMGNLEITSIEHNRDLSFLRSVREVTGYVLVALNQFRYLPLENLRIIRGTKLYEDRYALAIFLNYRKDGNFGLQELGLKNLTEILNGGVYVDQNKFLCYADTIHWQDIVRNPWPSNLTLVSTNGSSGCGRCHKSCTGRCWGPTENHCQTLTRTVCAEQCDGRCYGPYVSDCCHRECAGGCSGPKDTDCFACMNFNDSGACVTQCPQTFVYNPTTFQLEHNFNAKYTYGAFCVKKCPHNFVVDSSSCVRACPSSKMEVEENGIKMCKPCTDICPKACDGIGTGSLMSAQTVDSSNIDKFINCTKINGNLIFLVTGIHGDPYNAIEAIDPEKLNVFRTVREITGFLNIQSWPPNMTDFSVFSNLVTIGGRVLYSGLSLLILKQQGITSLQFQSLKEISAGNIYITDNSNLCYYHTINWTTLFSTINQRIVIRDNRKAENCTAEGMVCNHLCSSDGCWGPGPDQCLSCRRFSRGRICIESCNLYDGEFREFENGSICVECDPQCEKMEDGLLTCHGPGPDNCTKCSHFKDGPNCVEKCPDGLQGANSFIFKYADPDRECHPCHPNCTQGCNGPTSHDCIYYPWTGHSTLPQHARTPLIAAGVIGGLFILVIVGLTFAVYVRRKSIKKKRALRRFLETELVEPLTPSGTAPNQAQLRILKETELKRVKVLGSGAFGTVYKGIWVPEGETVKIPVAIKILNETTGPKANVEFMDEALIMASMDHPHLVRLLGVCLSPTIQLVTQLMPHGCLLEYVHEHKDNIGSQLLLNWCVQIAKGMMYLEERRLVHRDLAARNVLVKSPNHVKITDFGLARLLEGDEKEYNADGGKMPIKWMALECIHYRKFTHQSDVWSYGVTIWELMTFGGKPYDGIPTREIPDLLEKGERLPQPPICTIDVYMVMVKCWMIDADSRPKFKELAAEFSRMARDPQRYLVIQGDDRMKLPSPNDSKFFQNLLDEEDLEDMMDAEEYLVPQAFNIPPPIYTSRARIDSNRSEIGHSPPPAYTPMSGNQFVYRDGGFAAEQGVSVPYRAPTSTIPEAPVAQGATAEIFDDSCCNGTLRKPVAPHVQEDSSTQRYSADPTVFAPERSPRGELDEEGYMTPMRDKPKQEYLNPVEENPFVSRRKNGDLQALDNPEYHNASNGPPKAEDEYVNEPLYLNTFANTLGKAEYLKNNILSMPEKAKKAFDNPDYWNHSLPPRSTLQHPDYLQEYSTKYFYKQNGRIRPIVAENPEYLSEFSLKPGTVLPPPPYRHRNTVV

[19] = target: Receptor tyrosine-protein kinase erbB-4 (Homo sapiens) (UniProt Q15303); settings: at 1 µM
[20] = target: Tyrosine-protein kinase Fer (Homo sapiens) (UniProt P16591); settings: at 0.1 µM;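 further: reported figures are averaged percent inhibition of FER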

Sequence of Ephrin type-A receptor 2 (Homo sapiens) (P29317 whole entry): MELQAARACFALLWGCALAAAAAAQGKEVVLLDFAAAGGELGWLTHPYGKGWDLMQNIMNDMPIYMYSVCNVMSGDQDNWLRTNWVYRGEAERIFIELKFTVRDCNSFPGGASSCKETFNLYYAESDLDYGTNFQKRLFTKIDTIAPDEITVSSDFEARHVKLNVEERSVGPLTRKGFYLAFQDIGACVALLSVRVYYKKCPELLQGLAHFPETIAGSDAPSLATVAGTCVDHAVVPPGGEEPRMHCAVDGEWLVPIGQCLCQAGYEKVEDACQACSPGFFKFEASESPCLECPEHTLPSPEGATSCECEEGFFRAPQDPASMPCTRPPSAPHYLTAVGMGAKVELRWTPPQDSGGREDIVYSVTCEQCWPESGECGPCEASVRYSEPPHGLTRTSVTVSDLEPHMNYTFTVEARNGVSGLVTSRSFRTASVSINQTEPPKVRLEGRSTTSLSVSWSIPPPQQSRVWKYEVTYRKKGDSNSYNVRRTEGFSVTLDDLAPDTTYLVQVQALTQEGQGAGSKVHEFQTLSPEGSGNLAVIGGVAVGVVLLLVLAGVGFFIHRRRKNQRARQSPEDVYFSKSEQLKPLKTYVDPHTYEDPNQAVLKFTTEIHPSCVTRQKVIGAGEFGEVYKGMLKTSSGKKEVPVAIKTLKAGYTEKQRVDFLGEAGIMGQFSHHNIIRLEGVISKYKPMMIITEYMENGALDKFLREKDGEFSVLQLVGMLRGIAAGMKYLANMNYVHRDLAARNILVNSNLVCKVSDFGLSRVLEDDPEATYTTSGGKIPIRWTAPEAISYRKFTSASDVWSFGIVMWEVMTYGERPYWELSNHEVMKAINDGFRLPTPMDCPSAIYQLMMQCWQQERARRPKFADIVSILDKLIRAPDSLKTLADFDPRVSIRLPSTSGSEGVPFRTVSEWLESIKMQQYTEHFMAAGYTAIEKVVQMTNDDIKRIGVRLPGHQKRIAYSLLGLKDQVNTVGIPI
Sequence of Epidermal growth factor receptor (Homo sapiens), P00533 [T790M] (P00533 whole entry T790M): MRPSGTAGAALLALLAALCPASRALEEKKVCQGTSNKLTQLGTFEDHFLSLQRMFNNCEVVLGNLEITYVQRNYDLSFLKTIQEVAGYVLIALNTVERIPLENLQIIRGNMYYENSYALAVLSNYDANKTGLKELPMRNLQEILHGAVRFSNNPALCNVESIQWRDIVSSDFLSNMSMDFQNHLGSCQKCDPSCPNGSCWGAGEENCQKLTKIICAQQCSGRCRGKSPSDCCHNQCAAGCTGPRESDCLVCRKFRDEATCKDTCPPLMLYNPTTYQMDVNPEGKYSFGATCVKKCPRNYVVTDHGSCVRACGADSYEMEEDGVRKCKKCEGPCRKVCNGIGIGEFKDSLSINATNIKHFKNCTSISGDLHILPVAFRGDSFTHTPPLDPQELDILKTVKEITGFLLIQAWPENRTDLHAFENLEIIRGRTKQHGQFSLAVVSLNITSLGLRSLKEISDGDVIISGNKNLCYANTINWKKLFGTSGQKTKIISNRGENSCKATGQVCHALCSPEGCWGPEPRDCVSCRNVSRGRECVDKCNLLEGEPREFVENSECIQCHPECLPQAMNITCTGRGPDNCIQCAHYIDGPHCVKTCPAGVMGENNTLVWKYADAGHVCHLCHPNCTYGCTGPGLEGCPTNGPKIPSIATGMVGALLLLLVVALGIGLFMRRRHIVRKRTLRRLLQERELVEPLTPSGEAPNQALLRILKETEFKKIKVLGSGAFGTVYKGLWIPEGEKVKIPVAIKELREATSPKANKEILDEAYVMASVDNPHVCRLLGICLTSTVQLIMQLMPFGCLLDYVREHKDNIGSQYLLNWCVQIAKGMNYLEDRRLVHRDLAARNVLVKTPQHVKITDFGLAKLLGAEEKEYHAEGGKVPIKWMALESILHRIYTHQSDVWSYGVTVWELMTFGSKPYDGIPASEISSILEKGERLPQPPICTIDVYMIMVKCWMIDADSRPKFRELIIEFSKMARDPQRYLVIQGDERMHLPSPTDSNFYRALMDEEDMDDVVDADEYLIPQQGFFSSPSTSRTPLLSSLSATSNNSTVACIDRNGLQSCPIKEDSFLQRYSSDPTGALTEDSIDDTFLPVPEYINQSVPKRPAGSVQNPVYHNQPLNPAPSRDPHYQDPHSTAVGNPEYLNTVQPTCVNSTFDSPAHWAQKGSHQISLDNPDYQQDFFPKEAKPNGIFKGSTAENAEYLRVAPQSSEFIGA

Row | Structure (SMILES) | inhibition [1] [%] | inhibition [2] [%] | inhibition [3] [%] | inhibition [4] [%] | inhibition [5] [%] | inhibition [6] [%] | inhibition [7] [%] | inhibition [8] [%] | inhibition [9] [%] | inhibition [10] [%] | inhibition [11] [%] | inhibition [12] [%] | inhibition [13] [%] | inhibition [14] [%] | inhibition [15] [%] | inhibition [16] [%] | inhibition [17] [%] | inhibition [18] [%] | inhibition [19] [%] | inhibition [20] [%]
1 | c1ccc(-c2n[nH]cc2-c2ccnc(-c3ccc(OCCn4ccnc4)cc3)c2)nc1 | 0.85 | -0.66 | 2.87 | -2.85 | -3.04 | -1.82 | 0.58 | 0.18 | 0.69 | -0.16 | 0.77 | 1.4 | -0.01 | 0.04 | -0.88 | 0.33 | -1.51 | -1.46 | 3.39 | 1.51
2 | Cc1ccc(-c2cc3c(NC(=O)C4CC4)ncnc3o2)cc1 | 0.67 | 1.96 | 5.94 | 3.08 | 7.49 | 3.73 | 5.51 | 8.88 | 20.5 | 9.13 | 36.6 | 5.13 | 1.62 | 3.05 | 12.9 | 0.91 | -0.45 | 9.66 | 11.1 | 8.51
3 | COc1cc(Nc2ncc(-c3ccccc3)o2)cc(OC)c1 | 1.99 | 0.93 | 0.21 | 2.21 | 2.39 | 3.02 | 8.57 | 8.98 | 13.7 | 8.98 | 11.5 | 3.34 | 3.15 | 1.28 | 4.64 | 2.1 | 3.72 | 9.38 | 14.6 | 0.58
4 | N#Cc1ccc2c(-c3ccnc(NC4CC4)n3)c(-c3ccc(F)cc3)nn2c1 | 2.72 | 1.77 | 2.17 | -2.09 | -0.16 | 1.29 | 4.31 | 5.96 | 15.6 | 8.8 | 24.5 | 5.62 | 4.39 | -0.62 | 2.45 | 1.97 | 5 | 5.5 | 13.4 | -2.41
5 | COc1c(C(N)=O)cc(-c2ccc(Cl)cc2)cc1-c1ccc(S(N)(=O)=O)cc1 | 3.77 | -1.73 | 0.63 | 1.79 | 1.53 | 3.06 | 4.11 | 8.42 | 10.1 | 8.67 | 8.13 | 1.93 | 4.65 | 5.71 | 3.61 | 1.74 | 4.75 | 7.58 | 12.9 | 0.34
6 | CCn1c(-c2nonc2N)nc2cncc(C(=O)NCCNC)c21 | 4.6 | 1.4 | 5.19 | 0.81 | -0.9 | 1.15 | 5.09 | 7.32 | 10.1 | 12.1 | 7.7 | 3.02 | 3.19 | -0.07 | 0.78 | 5.03 | 3.74 | 10.7 | 12.2 | 4.13
7 | CN(C)CCNC(=O)Nc1ccc(N(C)c2ccnc(Nc3ccc(CS(C)(=O)=O)cc3)n2)cc1 | 1.68 | 4.53 | 6.61 | 2.63 | 1.36 | 3.79 | 4.33 | 6.86 | 6.65 | 10.6 | 15.1 | 5.05 | 1.99 | 2.45 | 3.65 | 0.75 | -0.72 | 8.93 | 9.37 | 4.17

— ChEMBL document CHEMBL1961873, “Compounds: GSK PKIS; Assays: Nanosyn kinase panel” (2012)
